# In the supplement of paper PMC3334620:
# In all, about 33,000 sequences were measured (“E-score (-0.5 to 0.5)”: median about -0.017, highest 2% from about 0.3 on). The entries come from a sample that favours the highest values as a whole.
# Biological target: T1, Sut1 (UniProt P53032)
# T1 sequence: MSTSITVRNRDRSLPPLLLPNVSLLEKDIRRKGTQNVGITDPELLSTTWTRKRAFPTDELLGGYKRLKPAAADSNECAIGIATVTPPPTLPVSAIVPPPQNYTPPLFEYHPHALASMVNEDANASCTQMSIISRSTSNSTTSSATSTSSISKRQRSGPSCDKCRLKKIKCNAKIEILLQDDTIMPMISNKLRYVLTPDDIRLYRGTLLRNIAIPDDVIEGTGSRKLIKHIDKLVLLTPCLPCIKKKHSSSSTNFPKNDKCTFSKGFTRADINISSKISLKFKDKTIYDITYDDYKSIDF
# Test: PBM E-score (8-mer binding enrichment) (E-score (-0.5 to 0.5)); higher = stronger / more preferred TF binding
# Settings: protein concentration: 200 nM; construct: GST-full length
# Outline: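 GST-tagged yeast TFs (full-length or DNA-binding domain) were made by PURExpress in vitro transcription/translation and applied at about 100-200 nM to universal all-10-mer Agilent arrays. The arrays were made double-stranded by primer extension, on fresh or once-stripped slides. Bound protein was detected with fluorescent anti-GST, and scans were normalised with masliner. Each ungapped eight-base word, pooled with its reverse complement, received an E-score (modified Wilcoxon-Mann-Whitney statistic) from the Universal PBM Analysis Suite.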
row,Sequence,PBM E-score
1,CCGCGGAC,0.274
2,ATCCTCAT,-0.0846
3,AGTATATG,0.00722
4,AGGAAAGG,-0.294
5,AACGGATA,0.285
6,GGAGTAGA,0.318
7,GGACGGCA,-0.0542
8,CATCGGTC,-0.106
9,AACTGTCG,0.00476
10,CGCCGAGA,0.0729
11,AGAACTAC,0.0481
12,AAGATTCA,0.137
13,ATTAGATG,0.303
14,AGCCTTTG,-0.165
15,TAGTCCAA,-0.01
16,TCATTAAA,0.315
17,GCCGGTAA,0.121
18,ACGGAGTG,0.42
19,CTGCGAGC,-0.126
20,ATATAAAG,0.177
21,ATCCGACA,0.0788
22,AGTCCGTA,0.445
23,AGGTCGGC,-0.131
24,GTTTAGTA,0.208
25,CAGAGTCC,0.17
26,AGTACCTG,0.0244

row,Sequence,PBM E-score
1,ACCTGTTC,-0.081
2,TATCCGCA,0.169
3,GATACAAA,0.112
4,CTCTCGCC,-0.182
5,CATGTCTC,-0.0334
6,CATCCACC,-0.0255
7,GAGTTAAA,0.13
8,CATAATTC,0.0494
9,GCTCCGAA,0.439
10,CAAAGTTG,-0.0132
11,GACCGGAA,0.179
12,CTTCGGAC,0.405
13,CAGCGGGG,-0.149
14,AGAGTCTG,-0.236
15,AATTATTC,0.317
16,ATGCAGCC,-0.0379
17,GACTATGC,0.0066
18,CATTGAAA,0.249
19,AGACTCCC,-0.319
20,AATTCGGA,0.396
21,TCCACTAA,0.0668
22,TAAACGGA,0.321
23,TAAACGAA,0.263
24,CTATCGGC,-0.13
25,ATGTCCGC,0.282
26,ATTCTCCG,0.409

row,Sequence,PBM E-score
1,ATCTCCAG,-0.0734
2,AGACCACC,-0.0644
3,ATCTCTCC,-0.0902
4,GTGATTCA,-0.119
5,AACTTGCG,-0.0193
6,TCCGGCGA,0.301
7,CCGGACTC,0.476
8,CTAAATTA,0.24
9,ACAAGAAA,0.218
10,CGGAATTC,0.323
11,ATTCCGTC,0.143
12,AGGCCCAC,-0.387
13,AGAACTCC,0.31
14,CTCCTGAA,-0.0399
15,CGATAAAA,0.303
16,CAGGGAGC,-0.326
17,GTCCGACA,0.366
18,GGCCCTCA,-0.279
19,ACTCGGAC,0.411
20,CACGGAAA,0.188
21,ACAGCATG,-0.124
22,AGACGGAT,0.0639
23,GGAGACAA,0.0139
24,ATCACGGA,0.402
25,ATGCCGGA,0.325
26,ATAATTAC,0.283

row,Sequence,PBM E-score
1,CTCGGTGC,-0.02
2,AAGCCAGG,-0.253
3,CCTTCGGA,0.32
4,ATCAACTC,-0.0768
5,ATGGGGAA,-0.0455
6,AAATTTCA,0.00137
7,ACTCGGTC,-0.072
8,TCACTCAA,0.0178
9,AAATTCCC,-0.245
10,AACCGTCA,-0.0173
11,CCCTCGAC,-0.327
12,CAGCCTGA,-0.275
13,ACCCTTAC,-0.129
14,AAGTCCGT,0.487
15,GGCCCGGA,0.305
16,GCTCCGAC,0.267
17,GCCCGCAA,-0.0979
18,AGGGGATC,-0.134
19,ACAGTCCC,-0.2
20,ATTAATTA,0.188
21,TGCCGGAA,0.188
22,ATCCGATA,0.215
23,ATCGGAAA,0.302
24,AAAACAAG,0.0776
25,ATTCCGCC,0.214
26,ATTTCTTA,0.0841

row,Sequence,PBM E-score
1,ACACTTGA,-0.00965
2,CTCTCCGC,0.18
3,CTCCGATC,0.38
4,CTACACCC,-0.286
5,AACCAGCT,-0.0518
6,AATCGCCA,-0.0545
7,CGCCGGAC,0.275
8,ATTAACAC,0.302
9,AGGAATTC,-0.203
10,CAGTTGAA,-0.00817
11,GATCGGAA,0.159
12,AAGGTCCA,-0.135
13,GCATTCGA,0.0434
14,ATCGGATC,-0.00393
15,AGGAGATA,-0.155
16,ACAACTCT,0.0085
17,AACAAGTT,0.132
18,CCGGACAC,0.112
19,AACCCCTC,-0.198
20,CCAAGGAG,-0.0556
21,AGAGTGGA,-0.0219
22,ACGCGGAG,0.362
23,CAATGGGG,-0.163
24,ATATAACA,0.309
25,CCCCGGGA,-0.0206
26,GAAAGTCA,0.049

row,Sequence,PBM E-score
1,AGCAAATC,0.142
2,AGAGAGCG,-0.0777
3,ATAAATAA,0.321
4,AGACCAAG,0.186
5,AAGCGCGC,0.105
6,ACTCCACT,-0.144
7,GGCAGCAA,-0.129
8,GTACGGAA,0.22
9,AAGAAAAT,0.257
10,ATCCGAAT,0.32
11,GGCCAGCA,-0.168
12,CGTTGACC,-0.224
13,GAAGATTA,0.109
14,AATCGGCG,-0.0941
15,CCACCCCA,-0.221
16,ACAAATAT,0.339
17,CTCGGATC,0.204
18,CAGACTCC,0.0916
19,ATATTATC,0.223
20,GACTTCAC,-0.00592
21,GTCCGGAC,0.469
22,CTAGATGA,-0.0501
23,CAGATGGG,-0.192
24,ATACTGGG,-0.138
25,GTCTCCAA,-0.0301
26,TATTCCCA,0.139

row,Sequence,PBM E-score
1,GTTTCGAA,0.0889
2,CGAGGAAG,0.0543
3,CCGTACTA,0.297
4,ATCGCTAC,-0.0624
5,GGGGGTTA,-0.405
6,AAATAATC,0.235
7,ACCGGTAA,-0.0335
8,AACCGAGA,0.195
9,ATCAATTG,0.197
10,CCACGGAA,0.178
11,CTGTCCTA,-0.0818
12,AGCACGCG,0.0217
13,ATTAACAA,0.199
14,CACAAAGG,-0.0165
15,CGTCCGGA,0.27
16,AGTGCTCA,-0.105
17,ATAACTCG,0.149
18,TCTCAGAA,-0.12
19,GCGTACTA,-0.0972
20,AGACTTAC,-0.0551
21,GAAACGGA,0.284
22,ACTGTGAC,-0.142
23,CATAATTA,0.317
24,AAACTCCT,0.016
25,ATGAGTCG,-0.157
26,AAGTGTCC,0.0158

row,Sequence,PBM E-score
1,ATCTCCCC,-0.285
2,AACTAAAA,0.31
3,GGAGGTGA,0.0437
4,AATTGCGT,0.134
5,CGGAGCCA,0.294
6,CCCAAAAG,-0.0557
7,CCGGAGAA,0.397
8,GTTGTTGA,0.0996
9,CAAATTAA,0.189
10,CTCCGAAG,0.457
11,CAGCAAAG,-0.0349
12,GAGCTGAA,0.01
13,CCTCCGGC,0.106
14,AATTATCC,0.1
15,AGTACTCC,0.325
16,GCATCAAA,0.14
17,ATATTCAG,0.04
18,AGCTCCTA,-0.173
19,GCAGCACC,0.0294
20,GCGCGTCA,-0.00075
